Results taken from PubChem BioAssay AID602142 (NMMLSC, 2011).
The list shows a part of the results. Unmarked numbers belong to inactive results. How the calls were made is not given here.

Molecular target: Lethal factor (Bacillus anthracis) (UniProt P15917)
Test: anthrax lethal factor cleavage blockers – biochemical, multiplex microsphere, cherry pick 1, confirmation (AID 602142)
Details: multiplex microsphere protease cleavage assay, LF; at 10 µM; hits give high values

Chain of Lethal factor (Bacillus anthracis) (P15917 whole entry, looked up): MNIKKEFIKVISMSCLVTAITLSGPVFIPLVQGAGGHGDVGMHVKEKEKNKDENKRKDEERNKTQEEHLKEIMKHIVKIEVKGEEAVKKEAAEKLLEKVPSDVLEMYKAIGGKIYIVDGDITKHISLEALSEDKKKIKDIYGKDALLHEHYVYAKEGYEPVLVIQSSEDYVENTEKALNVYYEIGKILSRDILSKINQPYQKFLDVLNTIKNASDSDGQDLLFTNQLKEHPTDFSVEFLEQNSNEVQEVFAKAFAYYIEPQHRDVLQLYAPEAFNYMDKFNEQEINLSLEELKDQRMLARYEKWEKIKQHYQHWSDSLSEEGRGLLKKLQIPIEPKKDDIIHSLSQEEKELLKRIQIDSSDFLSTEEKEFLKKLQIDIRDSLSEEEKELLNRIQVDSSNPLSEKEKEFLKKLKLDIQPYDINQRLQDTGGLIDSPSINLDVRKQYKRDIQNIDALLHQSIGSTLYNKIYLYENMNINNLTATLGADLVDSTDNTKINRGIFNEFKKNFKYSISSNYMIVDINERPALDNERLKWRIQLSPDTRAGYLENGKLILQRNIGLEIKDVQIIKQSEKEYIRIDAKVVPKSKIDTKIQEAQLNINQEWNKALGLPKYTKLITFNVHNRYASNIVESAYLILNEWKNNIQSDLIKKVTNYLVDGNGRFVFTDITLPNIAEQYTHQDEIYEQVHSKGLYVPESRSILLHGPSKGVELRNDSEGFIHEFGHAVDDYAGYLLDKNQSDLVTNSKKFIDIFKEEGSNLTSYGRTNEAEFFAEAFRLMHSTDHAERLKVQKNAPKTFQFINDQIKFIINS

First: CC(C)Cc1nnc(NC(=O)CCC(=O)Nc2ccc3cn[nH]c3c2)s1
Second: O=C(Nc1nnc(CCc2ccccc2)s1)C1CCCO1 (stereo unspecified)
The inhibition of the first is lower: -2.6% for the first, 2.9% for the second.

First: OC(c1ccc(Cl)cc1)C(CN1CCOCC1)c1ccccc1 (stereo unspecified)
Second: Cc1ccccc1NC(=O)c1cc(S(=O)(=O)Nc2cccc(C(=O)O)c2)ccc1Cl
The inhibition of the first is higher: 3.2% for the first, -0.5% for the second.

Going from `CN(C(=O)c1ccccn1)c1nnc(-c2ccccn2)s1` to `COc1ccccc1CNC(=O)C1Cc2ccccc2C(=O)O1` (stereo unspecified), the inhibition rises from -4.3% to 1.5%.

Compared with `CC1CCc2c(sc3nc4n(c(=O)c23)CCS4)C1` (stereo unspecified), `Cc1cccc2cc3c(N)c(C(=O)N4CCCc5ccccc54)sc3nc12` is higher in inhibition: 3.6% for the first, 13.6% for the second.

First: Clc1ccc(-c2ncc3ccccn23)c(Cl)c1
Second: COc1ccc(Br)cc1CNCCc1cccc(Cl)c1
The inhibition of the first is lower: 2.1% for the first, 3.2% for the second.

Going from `O=C(O)c1cc(S(=O)(=O)NC2CCCc3ccccc32)ccc1O` (stereo unspecified) to `O=S(=O)(NC1CCCCC1N1CCC(O)CC1)c1ccc(Cl)cc1` (stereo unspecified), the inhibition falls from 1.4% to -1.6%.

First: COCCn1nnnc1C(c1cc2ccc(OC)cc2[nH]c1=O)N1CCc2ccccc2C1 (stereo unspecified)
Second: COc1cc2cc(CN(CCN3CCCC3)C(=O)Nc3ccccc3Cl)c(=O)[nH]c2cc1OC
The inhibition of the first is lower: -6.3% for the first, -0.1% for the second.

Going from `CCCN1C2CCCC1CC(NC(=O)c1cccc(OC)c1)C2` (stereo unspecified) to `Cc1cc(S(=O)(=O)NC2CCCC2)ccc1-n1cnnn1`, the inhibition falls from 3.1% to -3.6%.

First: COc1cc(C(=O)NCc2ccc3c(c2)cc(C)n3C)cc(OC)c1OC
Second: CCOCC(=O)NCc1ccc2c(c1)cc(C)n2C
The inhibition of the first is lower: -4% for the first, -1% for the second.

First: O=C(CN1CCCCCC1)Nc1c(Cl)cc(Cl)cc1Cl
Second: COCc1cc(=O)[nH]c(SC)n1
The inhibition of the first is higher: 2.3% for the first, -4.9% for the second.

Work on `CCOCCn1c(-c2ccccc2)nc2ccccc21` yielded an inhibition of -0.9%.
